In PubChem BioAssay (NCATS):
Records with an inconclusive call do not appear. The source made the active and inactive calls. Calls follow the shape of the dose curve; as a rule, active = well fitted curve in the direction sought with a large enough effect; inconclusive = small, poorly fitted or top-dose-only effect, or another doubt; inactive = no such curve, though single readings can be large; an effect the other way counts as inactive or inconclusive.

Tests used:
[1] = Quantitative High-Throughput drug screen in 47 multiple myeloma cell lines against the NCATS MIPE library collection: FR4_PLB cell viability assay (AID 1918924; also: nearly all actives have a fitted effect of over 35% in size)
Method in brief: (§1)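 Inhibition of cell viability is measured here. Each line was plated at 500 cells per well, treated with MIPE 4.0 drugs, kept 48 hours at 37C, then assayed for ATP content by CellTiter-Glo luminescence.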

[2] = Quantitative High-Throughput drug screen in 47 multiple myeloma cell lines against the NCATS MIPE library collection: Delta47_JCRB cell viability assay (AID 1918925; also: nearly all actives have a fitted effect of over 45% in size)
Method in brief: (§2)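 qHTS of the MIPE 4.0 collection: 500 myeloma cells/well, 48 h drug exposure at 37C in 5% CO2, then CellTiter-Glo for 5 min at room temperature before luminescence reading.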

[3] = Quantitative High-Throughput drug screen in 47 multiple myeloma cell lines against the NCATS MIPE library collection: EJM_DSMZ cell viability assay (AID 1918926; also: nearly all actives have a fitted effect of over 30% in size)
Method in brief: as §2

[4] = Quantitative High-Throughput drug screen in 47 multiple myeloma cell lines against the NCATS MIPE library collection: ARP1_JJKsccF8 cell viability assay (AID 1918928; also: nearly all actives have a fitted effect of over 40% in size)
Method in brief: (§3)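 Myeloma cells at 500 per well in 1536-well format treated with MIPE 4.0 library by pin transfer for 48 h at 37C, 5% CO2. Viability from ATP luminescence (CellTiter-Glo), normalized to DMSO (100%) and media-only (0%) wells.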

[5] = Quantitative High-Throughput drug screen in 47 multiple myeloma cell lines against the NCATS MIPE library collection: ARD_JJKsccE7 cell viability assay (AID 1918929)
Method in brief: as §2

[6] = Quantitative High-Throughput drug screen in 47 multiple myeloma cell lines against the NCATS MIPE library collection: Karpas620_DSMZ cell viability assay (AID 1918959); also: nearly all actives have a fitted effect of over 30% in size
Method in brief: as §1

[7] = Quantitative High-Throughput drug screen in 47 multiple myeloma cell lines against the NCATS MIPE library collection: KMM1_JCRB cell viability assay (AID 1918960); also: nearly all actives have a fitted effect of over 30% in size
Method in brief: as §3

[8] = Quantitative High-Throughput drug screen in 47 multiple myeloma cell lines against the NCATS MIPE library collection: JIM3_ECACC cell viability assay (AID 1918963; also: nearly all actives have a fitted effect of over 35% in size)
Method in brief: as §1

[9] = Quantitative High-Throughput drug screen in 47 multiple myeloma cell lines against the NCATS MIPE library collection: INA6_PLB cell viability assay (AID 1918965; also: nearly all actives have a fitted effect of over 55% in size)
Method in brief: as §2

[10] = Quantitative High-Throughput drug screen in 47 multiple myeloma cell lines against the NCATS MIPE library collection: JJN3_DSMZ cell viability assay (AID 1918966; also: nearly all actives have a fitted effect of over 50% in size)
Method in brief: as §2

[11] = Quantitative High-Throughput drug screen in 47 multiple myeloma cell lines against the NCATS MIPE library collection: H1112_PLB cell viability assay (AID 1918967; also: nearly all actives have a fitted effect of over 30% in size)
Method in brief: as §2

[12] = Quantitative High-Throughput drug screen in 47 multiple myeloma cell lines against the NCATS MIPE library collection: Karpas25_ECACC cell viability assay (AID 1918968; also: nearly all actives have a fitted effect of over 35% in size)
Method in brief: as §2

[13] = Quantitative High-Throughput drug screen in 47 multiple myeloma cell lines against the NCATS MIPE library collection: KMS27_JCRB cell viability assay (AID 1918970); also: nearly all actives have a fitted effect of over 30% in size
Method in brief: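 ATP-based viability (CellTiter-Glo luminescence) is measured in cells treated 48 h with approved and investigational drugs at 37 °C. Controls are DMSO-only wells for full viability and media-only wells for none.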

[14] = Quantitative High-Throughput drug screen in 47 multiple myeloma cell lines against the NCATS MIPE library collection: KMS12BM_JCRB cell viability assay (AID 1918971); also: nearly all actives have a fitted effect of over 35% in size
Method in brief: as §1

[15] = Quantitative High-Throughput drug screen in 47 multiple myeloma cell lines against the NCATS MIPE library collection: KMS12PE_JCRB cell viability assay (AID 1918972); also: nearly all actives have a fitted effect of over 30% in size
Method in brief: as §2

[16] = Quantitative High-Throughput drug screen in 47 multiple myeloma cell lines against the NCATS MIPE library collection: KHM11_PLB cell viability assay (AID 1918962); also: nearly all actives have a fitted effect of over 35% in size
Method in brief: as §1

[17] = Quantitative High-Throughput drug screen in 47 multiple myeloma cell lines against the NCATS MIPE library collection: JIM1_ECACC cell viability assay (AID 1918964)
Method in brief: as §2

[18] = Quantitative High-Throughput drug screen in 47 multiple myeloma cell lines against the NCATS MIPE library collection: AMO1_DSMZ cell viability assay (AID 1918927; also: nearly all actives have a fitted effect of over 30% in size)
Method in brief: as §2

[19] = Quantitative High-Throughput drug screen in 47 multiple myeloma cell lines against the NCATS MIPE library collection: Karpas417_ECACC cell viability assay (AID 1918961); conditions: Karpas417 myeloma viability, CellTiter-Glo ATP luminescence, 48 h; viability (% of DMSO): at 45.8 µM (top of the series)
Method in brief: as §2
Potency is read from the fitted curve at half-maximal effect.

| Compound | Potency [1] | Potency [2] | Potency [3] | Potency [4] | Potency [5] | Potency [6] | Potency [7] | Potency [8] | Potency [9] | Potency [10] | Potency [11] | Potency [12] | Potency [13] | Potency [14] | Potency [15] | Potency [16] | Potency [17] | Potency [18] | Potency [19] | viability (% of DMSO) [19] |
| --- | --- | --- | --- | --- | --- | --- | --- | --- | --- | --- | --- | --- | --- | --- | --- | --- | --- | --- | --- | --- |
| CC[C@H]1CN2CCc3cc(OC)c(OC)cc3[C@H]2C[C@@H]1C[C@@H]1NCCc2cc(OC)c(OC)cc21 | 0.372 µM (active) | 0.166 µM (active) | 0.187 µM (active) | 0.187 µM (active) | 0.296 µM (active) | 0.235 µM (active) | 0.187 µM (active) | 0.264 µM (active) | 0.0526 µM (active) | 0.209 µM (active) | 0.264 µM (active) | 0.118 µM (active) | 0.148 µM (active) | 0.209 µM (active) | 0.132 µM (active) | – | – | – | – | – |
| CCOc1cc2ncc(C#N)c(Nc3ccc(F)c(Cl)c3)c2cc1NC(=O)C=CCN(C)C | 7.43 µM (active) | 6.62 µM (active) | 5.9 µM (active) | 1.66 µM (active) | – | – | – | 18.7 µM (active) | 0.526 µM (active) | 9.35 µM (active) | 5.26 µM (active) | 0.662 µM (active) | – | 5.26 µM (active) | – | 20.9 µM (active) | – | – | – | – |
| CNC(=O)CN1CCC(Oc2cc3c(Nc4cccc(Cl)c4F)ncnc3cc2OC)CC1 | 0.0264 µM (active) | 0.0187 µM (active) | – | 0.0372 µM (active) | 0.001 µM (active) | 0.001 µM (active) | 0.0148 µM (active) | 0.0332 µM (active) | 0.0235 µM (active) | – | – | 0.0187 µM (active) | 0.001 µM (active) | 0.0187 µM (active) | 0.0105 µM (active) | 0.0372 µM (active) | 0.001 µM (active) | – | – | – |
| CN(C)CCCN=c1c2ccccc2n(C)c2[nH]c(=O)n(C)c(=O)c12 | – | 16.6 µM (active) | 20.9 µM (active) | – | 5.26 µM (active) | – | 4.69 µM (active) | – | 3.72 µM (active) | 16.6 µM (active) | 16.6 µM (active) | – | – | 4.18 µM (active) | 5.9 µM (active) | 5.26 µM (active) | – | 2.96 µM (active) | – | – |
| O=C(C=Cc1cccnc1)NCCCCC1CCN(C(=O)c2ccccc2)CC1 | – | – | inactive | – | – | – | 0.0148 µM (active) | 0.001 µM (active) | 0.001 µM (active) | 0.0209 µM (active) | 0.0132 µM (active) | 0.0059 µM (active) | 0.0132 µM (active) | 0.0209 µM (active) | 0.0148 µM (active) | 0.0235 µM (active) | – | – | 13.2 µM (active) | – |
| CCCCCCCCCC(=O)N[C@@H](Cc1c[nH]c2ccccc12)C(=O)N[C@H](CC(N)=O)C(=O)N[C@@H](CC(=O)O)C(=O)N[C@@H]1C(=O)NCC(=O)N[C@@H](CCCN)C(=O)N[C@@H](CC(=O)O)C(=O)N[C@H](C)C(=O)N[C@@H](CC(=O)O)C(=O)NCC(=O)N[C@H](CO)C(=O)N[C@@H]([C@@H](C)CC(=O)O)C(=O)N[C@@H](CC(=O)c2ccccc2N)C(=O)O[C@@H]1C | – | inactive | inactive | – | – | inactive | inactive | inactive | – | – | – | – | inactive | inactive | inactive | inactive | inactive | inactive | – | – |
| COc1cc2c(Oc3ccc4[nH]c(C)cc4c3F)ncnc2cc1OCCCN1CCCC1 | – | 3.32 µM (active) | – | 23.5 µM (active) | – | 2.96 µM (active) | 2.35 µM (active) | 9.35 µM (active) | 9.35 µM (active) | 20.9 µM (active) | 8.33 µM (active) | 5.9 µM (active) | – | 29.6 µM (active) | 2.64 µM (active) | 4.69 µM (active) | – | – | – | – |
| O=C(O)[C@H](Cc1c[nH]c2ccccc12)N1C(=O)c2ccccc2C1=O | inactive | – | inactive | – | – | inactive | inactive | inactive | – | – | – | inactive | – | – | inactive | – | inactive | – | – | – |
| Cc1cnc(-c2cnc(NCCNc3ccc(C#N)cn3)nc2-c2ccc(Cl)cc2Cl)[nH]1 | – | – | – | – | inactive | inactive | inactive | – | 2.35 µM (active) | – | – | 5.9 µM (active) | inactive | – | – | 16.6 µM (active) | inactive | – | – | – |
| COc1c(N2C[C@@H]3CCCN[C@H]3C2)c(F)cc2c(=O)c(C(=O)O)cn(C3CC3)c12 | – | inactive | – | 37.2 µM (active) | – | inactive | – | – | – | – | inactive | – | 18.7 µM (active) | 14.8 µM (active) | inactive | – | – | – | – | – |
| O=C(O)CO.[NH2-].[NH2-].[Pt+2] | inactive | – | inactive | inactive | – | inactive | inactive | inactive | – | inactive | inactive | inactive | – | inactive | inactive | – | inactive | inactive | – | – |
| Cc1cc(Nc2cc(NC(=O)c3c(Cl)cccc3Cl)ccn2)nc(N)n1 | – | 18.7 µM (active) | 16.6 µM (active) | – | 0.209 µM (active) | – | 0.418 µM (active) | 0.469 µM (active) | 0.935 µM (active) | 0.743 µM (active) | 1.05 µM (active) | 13.2 µM (active) | 0.264 µM (active) | 18.7 µM (active) | 0.166 µM (active) | – | – | 0.187 µM (active) | 2.64 µM (active) | – |
| Nc1nc(-c2nn(Cc3ccccc3F)c3ncccc23)nc(N)c1N1CCOCC1 | inactive | – | inactive | – | – | – | – | – | – | inactive | inactive | – | – | inactive | – | – | inactive | 20.9 µM (active) | – | 86.8% (active) |
| Cc1ccc(CN2CCNCC2)cc1NC(=O)CNc1ccc(F)c(F)c1 | – | inactive | 3.32 µM (active) | – | inactive | – | inactive | inactive | – | inactive | inactive | – | inactive | – | inactive | – | inactive | – | – | – |
